This passage reports growth results from PubChem BioAssay (NCI).

Each structure is given as a SMILES string. The panel holds about 83,000 compounds, 20% with a hit somewhere; the sample as a whole holds those more often.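 Single-dose data. Exposure time 48 hours. Values below 10 considered active.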 A number with no mark means an inactive call. Active and inactive are the calls of the source.

This assay has as its system A498 renal. Nature of the assay: NCI-60 one-dose screen, 48 h (100 = growth as untreated, 0 = no growth, -100 = all killed). To be noted: 10 µM.
Consider `COc1ccccc1C(=O)NNC(=O)CSc1nc2c(c(=O)[nH]1)CCCC2`, for which the growth was 153%.
For `NC1=NC(c2ccccc2Cl)N=C(Nc2nn[nH]n2)N1` (centres undefined), the growth is 104%.
Consider `COc1ccc2nc(Cl)c(-c3cc(-c4ccccc4)nc(=O)[nH]3)cc2c1`, for which the growth was 104%.
To `O=c1[nH]n(C(=S)N/N=C/c2ccc(F)cc2)c(=O)c2ccccc12` belongs 105%; to `O=C(CS(=O)(=O)c1oc(-c2ccc(Cl)cc2)nc1S(=O)(=O)c1ccccc1)N1CCCC1`, 110%; to `O=C1Nc2cc(Cl)ccc2/C1=C/c1cccc(OCc2ccc(Br)cc2F)c1`, 60%.
Turning to `Cc1nc2c(cnn2-c2ccccc2)c(=O)n1-c1ccc(NC(=O)c2ccc(F)cc2)cc1`, the growth was 86.8%.
Regarding `S=c1nc(-c2ccccc2)cc(-c2cc3ccccc3nc2Cl)[nH]1`, the growth is 126%.
To `Cc1ccc(C(=O)Nc2ccc(-n3c(C)nc4c(cnn4-c4ccccc4)c3=O)cc2)cc1` belongs 87.3%; to `Cc1cc(C)nc(NS(=O)(=O)c2ccc(N/C(N)=N/c3nccc(-c4cccs4)n3)cc2)n1`, 117%.
To `COc1ccc(CN2[C@H](C(=O)NCc3ccc(C(=O)NO)cc3)Cc3c([nH]c4ccccc34)[C@H]2C2CC2)cc1` belongs 65%; to `O=C1Nc2ccc(Cl)cc2/C1=C/c1cccc(OCc2ccccc2)c1`, 84.2%; to `O=C(Cn1cc(CSc2nnc3oc4ccccc4n23)nn1)Nc1ccc(Br)cc1`, 119%.
To `CCN1CCN(c2ccc(NC(=O)Nc3ccc(-c4cc(C(=O)NC)c5ncccc5n4)cc3)cc2C(F)(F)F)CC1` belongs -98.4% (active).
